The whole screen tested about 69,000 compounds, of which about 8,600 (12%) showed an effect of 50% or more. The sample holds strong results, similar compounds and a random draw of the others, so the mix is not that of the screen.

Consider 55 molecules from ChEMBL document CHEMBL4513216, “Probing the Open Global Health Chemical Diversity Library for Multistage-Active Starting Points for Next-Generation Antimalarials” (ACS Infect Dis, 2020).

For this test, the system named is Plasmodium berghei. In words: Screen against P. berghei liver stage (PbLuc), transformed with Luciferase, at 10uM. To be noted: tested at 10 uM. The format is functional, HepG2.
Consider `O=C(N[C@@H]1c2ccccc2C[C@@H]1O)C1CCN(Cc2ccco2)CC1`, for which the INHIBITION was 48.4%.

With `CSc1ccc(NCc2csc(C)n2)cc1F`, the INHIBITION is recorded as -35%.

For the molecule `CCCC(=O)N1CCC(Nc2nc(O)cc(-c3ccsc3)n2)CC1`, the INHIBITION was determined as 10.7%.

Regarding `CC(=O)c1cccc(OCCCC(=O)N(C)Cc2ccccn2)c1`, the INHIBITION was determined as 3.47%.

With `CSc1ccc(C(CNC(C)=O)N2CCc3sccc3C2)cc1` (stereo not given), the INHIBITION is listed as 34.9%.

Consider `CCOc1ccnc(NCc2nc(C)cc(C(F)(F)F)n2)n1`, for which the INHIBITION came out at 52.9%.

On to `CC(C)c1noc(C2CCCN2S(=O)(=O)Cc2ccc(F)cc2)n1` (stereo not given), for which the INHIBITION is recorded as 28.7%.

`CN(C)c1ccc(-c2cccc(-c3ccn(CCCO)n3)c2)nn1`: the INHIBITION came out at -121%.

On to `CNC(=O)[C@H]1C[C@@H]2CN(C(=O)c3ccccn3)C[C@@H]2N1S(C)(=O)=O`, for which the INHIBITION is 37.2%.

As for `CCN(CC)c1ncc(Cl)c(C(=O)NC2CCc3nccn3C2)n1` (stereo not given), the INHIBITION is 76.7%.

For the molecule `Cc1cnn(CC(C)Nc2nc3ccccc3o2)c1` (stereo not given), the INHIBITION is recorded as 21.8%.

Consider `Cc1ccc(CN2CCN(Cc3ccc(N(C)C)nc3)CC2=O)cc1C`, for which the INHIBITION is 44%.

In the case of `CC1=Nc2c(c(=O)[nH]n2C(C)C)C(c2ccc(F)c(F)c2)S1` (stereo not given), the INHIBITION stood at -3.95%.

In the case of `CO[C@H]1CCN(Cc2c(C)noc2C)[C@@H]2CN(Cc3ccncc3)C[C@H]12`, the INHIBITION is given as 12.6%.

Regarding `COCCN1CC=C(c2cccc(OC)c2)CC1`, the INHIBITION is reported as -6.72%.

Consider `c1ccc(-c2nc3c(c(NCCCn4cncn4)n2)CCNCC3)nc1`, for which the INHIBITION is on record as 57.3%.

Regarding `CC(=O)N1CCC2(CCN(Cc3cccc(F)c3)CC2)CC1`, the INHIBITION was -12.1%.

As for `Cc1noc(C)c1-c1cncc(C2CCCN2Cc2cncnc2)n1` (stereo not given), the INHIBITION turned out to be 22.2%.

As for `CCOc1ccc(NC(=O)NCC(C)(O)c2cccs2)cc1` (stereo not given), the INHIBITION amounted to 40.6%.

For the molecule `Cc1ccc(S(=O)(=O)NC(C)(C)CN)c(F)c1`, the INHIBITION is given as -21.8%.

In the case of `Cc1noc(C)c1CN1C[C@H]2CN(Cc3cccc(F)c3)C[C@H]2C1`, the INHIBITION stood at 41.2%.

As for `COCCOc1cc(C)ccc1NC(=O)N(C)Cc1cnn(C)c1`, the INHIBITION is -58%.

As to `Cc1nc(C)n(CC2CCCN2CC(=O)NCCc2ccsc2)n1` (stereo not given), the INHIBITION amounted to 91.3%.

In the case of `CCC(CC)(CNC(=O)NC1CCCC1(C)C)S(C)(=O)=O` (stereo not given), the INHIBITION is on record as 2.49%.

For the molecule `CC(COc1ccc(F)cc1F)NC(=O)NCCN1CCOCC1` (stereo not given), the INHIBITION worked out at -32.4%.

For `N#Cc1ccc(OCC(O)CN2CCC(c3ccn[nH]3)CC2)cc1` (stereo not given), the INHIBITION is reported as 7.08%.

For the molecule `O=C1NC2(CCNCC2)CC1c1ccccc1` (stereo not given), the INHIBITION came out at 49.7%.

As to `CCCN1CCCN(c2ncccc2C(=O)N2CCCCC2)CC1`, the INHIBITION was determined as 25.1%.

Regarding `CNC(=O)N1CCc2nc(C(=O)NCc3cccc(OC)c3)sc2CC1`, the INHIBITION is reported as 70.7%.

Take `Cc1noc(NC(=O)c2ccc(C#N)cc2)n1`: the INHIBITION is on record as -0.96%.

Take `Cn1cc(C(=O)O)c(-c2ccc(F)cc2F)n1`: the INHIBITION was found to be 18%.

Take `COc1cccc(CC(=O)N2CC[C@@H]3NC(=O)CC[C@@H]32)c1`: the INHIBITION is given as -0.554%.

Consider `CN(CC(=O)NCC1CCCCC1)S(=O)(=O)c1cccnc1`, for which the INHIBITION turned out to be -7.93%.

Turning to `O=C(c1cnccn1)N1CC[C@H]2C[C@@H](c3ccncn3)O[C@@H]2C1`, the INHIBITION worked out at 29.9%.

Take `COc1ccc(CNc2cccnc2-n2cccn2)c(OC)c1OC`: the INHIBITION worked out at 41.5%.

For `O=C(NCCO)NCC(c1ccccc1)N1CCc2sccc2C1` (stereo not given), the INHIBITION is 5.91%.

In the case of `O=C(NCc1ccco1)[C@@H]1CCO[C@@H]2CCN(CC3CC3)C[C@@H]21`, the INHIBITION is 67.2%.

For the molecule `CS(=O)(=O)c1ccccc1C(=O)NCCCN1CCc2ccccc2C1`, the INHIBITION stood at 52.1%.

As to `COc1cc(-c2nc3c([nH]2)CCCNC3=O)ccc1OC(C)C`, the INHIBITION is listed as -125%.

Turning to `CCC(C)NC(=O)CS(=O)(=O)Cc1cc(Cl)c2c(c1)OCCCO2` (stereo not given), the INHIBITION is recorded as -58.7%.

For the molecule `CC(=O)N1CCCC1(C(=O)N1CCCC1)c1cnccn1` (stereo not given), the INHIBITION is on record as 6.35%.

Take `Cc1nn(CCC#N)c(C)c1CCC(=O)N(C)Cc1ccsc1`: the INHIBITION is reported as 19.8%.

Regarding `CC(C)C1CN(C(=O)c2ccccc2)CCS1` (stereo not given), the INHIBITION came to 61.3%.

Regarding `Cc1ccc(N2CC[C@H]3OCC[C@@]3(C(=O)N3CCCO3)C2)nn1`, the INHIBITION is on record as 25.3%.

Consider `O=C1CC[C@H]2[C@H](CCN2c2ccccn2)N1CC1CCOCC1`, for which the INHIBITION is given as 12.7%.

Regarding `CC(C)S(=O)(=O)N1CCC(c2cc3n(n2)[C@@H](C(F)(F)F)C[C@@H](C)N3)C1` (stereo not given in full), the INHIBITION was determined as 27.3%.

For `O=C(NCC1CCC2(CCNCC2)CO1)c1cnccn1` (stereo not given), the INHIBITION came to 73.3%.

As for `O=C1[C@H]2CN(c3ncccn3)C[C@H]2CN1CCN1CCCC1`, the INHIBITION is on record as 19.5%.

`Cn1cc(N2CCC3(CCN(C(=O)c4cccn4C)C3)C2=O)cn1` (stereo not given): the INHIBITION is on record as 23.6%.

Regarding `COCCC(=O)N1CCC2(CN(Cc3cccc(Cl)c3)C2)C1`, the INHIBITION is 81.2%.

Turning to `Cc1n[nH]cc1CNc1ccc2c(c1)CN(C(=O)OC(C)(C)C)CC2`, the INHIBITION is given as 80.1%.

Turning to `CCC(C)(C)NC(=O)c1nnn(-c2cccc3c2CCN(C)C3)c1C`, the INHIBITION is 36.3%.

Take `Brc1cnc(NCc2ccccc2N2CCOCC2)nc1`: the INHIBITION stood at -31.7%.

`O=C(C1CCOCC1)N1C[C@@H]2[C@@H](C1)OCC(=O)N2CC1CC1`: the INHIBITION came out at 7.96%.

For `CC1(C)CNC(=O)c2nc(-c3ccccc3)[nH]c2C1`, the INHIBITION turned out to be 18.8%.
